According to the supplement of paper PMC10849652:
About 7,900 targets were measured; listed, in parts, are those with a hit and a random draw of the rest. About 0.6% of all pairs of compound and target were hits.

compound: COc1cc(C(=O)O)ccc1NC(=O)[C@@H]1N[C@@H](CC(C)(C)C)[C@](C#N)(c2ccc(Cl)cc2F)[C@H]1c1cccc(Cl)c1F [idasanutlin]; assay: log2 fold change, soluble protein after heating vs DMSO (PISA); higher = thermal stabilisation; K562 cells, 10 uM, 30 min; active = over 0.2 and 3.5 SD of the protein, either way, in both replicates (recomputed)
Summary of the method: (§1)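 Quantification of soluble protein used TMTpro 16plex LC-MS/MS, with channel sums equalised. Samples were the supernatant after 21,000xg for 90 min of pooled aliquots from K562 cells (2×10^6 cells/mL) treated with 10 μM compound for 30 min, heated for 3 min over 48°C-58°C, and extracted in PBS with 0.5% NP-40 at 4°C. Values, from duplicates, describe thermal stability against control samples on a log2 fold-change scale.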

Sequence of UniProt P60520 (P60520 whole entry, looked up): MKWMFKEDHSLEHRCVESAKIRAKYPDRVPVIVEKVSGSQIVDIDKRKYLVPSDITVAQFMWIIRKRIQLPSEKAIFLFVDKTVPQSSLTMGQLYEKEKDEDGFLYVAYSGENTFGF
Sequence of UniProt Q9UKD1 (Q9UKD1 whole entry, looked up): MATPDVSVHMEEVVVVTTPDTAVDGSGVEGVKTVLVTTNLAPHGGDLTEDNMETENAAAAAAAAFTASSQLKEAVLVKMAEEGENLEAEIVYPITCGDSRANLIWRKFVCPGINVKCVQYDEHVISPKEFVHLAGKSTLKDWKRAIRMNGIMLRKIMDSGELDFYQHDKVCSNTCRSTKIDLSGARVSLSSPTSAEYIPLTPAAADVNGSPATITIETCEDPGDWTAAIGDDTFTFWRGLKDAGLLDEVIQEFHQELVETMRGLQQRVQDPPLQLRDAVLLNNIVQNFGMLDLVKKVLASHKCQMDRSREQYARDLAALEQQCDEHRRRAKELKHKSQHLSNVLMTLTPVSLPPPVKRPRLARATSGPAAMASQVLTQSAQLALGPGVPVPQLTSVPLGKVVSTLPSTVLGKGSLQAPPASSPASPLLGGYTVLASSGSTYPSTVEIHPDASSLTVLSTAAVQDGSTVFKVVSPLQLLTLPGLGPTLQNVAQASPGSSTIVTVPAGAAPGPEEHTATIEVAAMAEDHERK
Sequence of UniProt Q658Y4 (Q658Y4 whole entry, looked up): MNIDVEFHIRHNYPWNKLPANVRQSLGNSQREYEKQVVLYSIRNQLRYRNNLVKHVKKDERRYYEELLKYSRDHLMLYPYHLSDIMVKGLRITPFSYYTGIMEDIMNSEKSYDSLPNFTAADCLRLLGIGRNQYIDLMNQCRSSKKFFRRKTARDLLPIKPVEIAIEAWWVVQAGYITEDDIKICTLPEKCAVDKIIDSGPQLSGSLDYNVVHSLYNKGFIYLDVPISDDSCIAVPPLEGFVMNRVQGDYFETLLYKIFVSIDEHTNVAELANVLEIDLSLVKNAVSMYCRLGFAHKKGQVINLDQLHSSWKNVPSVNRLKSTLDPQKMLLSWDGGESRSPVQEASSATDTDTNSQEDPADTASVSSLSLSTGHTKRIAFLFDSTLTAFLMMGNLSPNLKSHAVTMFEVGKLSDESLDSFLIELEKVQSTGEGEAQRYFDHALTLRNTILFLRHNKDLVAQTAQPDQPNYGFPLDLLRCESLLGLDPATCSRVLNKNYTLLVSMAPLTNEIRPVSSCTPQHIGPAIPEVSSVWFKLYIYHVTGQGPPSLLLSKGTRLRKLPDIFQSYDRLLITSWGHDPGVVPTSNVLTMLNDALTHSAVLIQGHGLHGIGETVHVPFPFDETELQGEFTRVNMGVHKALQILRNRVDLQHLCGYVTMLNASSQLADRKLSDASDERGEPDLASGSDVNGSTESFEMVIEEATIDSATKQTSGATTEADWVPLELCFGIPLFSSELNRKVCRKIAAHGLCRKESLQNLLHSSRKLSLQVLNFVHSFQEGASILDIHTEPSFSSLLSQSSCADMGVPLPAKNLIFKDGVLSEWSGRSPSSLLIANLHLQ
Sequence of UniProt Q8N4A0 (Q8N4A0 whole entry, looked up): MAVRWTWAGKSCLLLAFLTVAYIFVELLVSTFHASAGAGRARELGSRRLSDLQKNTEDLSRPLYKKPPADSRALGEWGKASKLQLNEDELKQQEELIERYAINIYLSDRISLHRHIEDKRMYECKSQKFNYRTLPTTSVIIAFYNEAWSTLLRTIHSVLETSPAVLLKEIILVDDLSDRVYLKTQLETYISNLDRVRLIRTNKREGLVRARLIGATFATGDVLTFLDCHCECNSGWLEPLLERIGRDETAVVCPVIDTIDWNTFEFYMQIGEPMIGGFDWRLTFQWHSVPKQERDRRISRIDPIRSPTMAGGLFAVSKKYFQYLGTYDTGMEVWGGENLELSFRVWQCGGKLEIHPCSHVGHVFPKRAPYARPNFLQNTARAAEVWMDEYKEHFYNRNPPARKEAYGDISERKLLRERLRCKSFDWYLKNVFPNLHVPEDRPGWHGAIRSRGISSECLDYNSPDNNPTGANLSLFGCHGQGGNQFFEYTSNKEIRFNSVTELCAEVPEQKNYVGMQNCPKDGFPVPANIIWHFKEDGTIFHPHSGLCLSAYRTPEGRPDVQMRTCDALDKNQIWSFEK
Sequence of UniProt Q7Z4H3 (Q7Z4H3 whole entry, looked up): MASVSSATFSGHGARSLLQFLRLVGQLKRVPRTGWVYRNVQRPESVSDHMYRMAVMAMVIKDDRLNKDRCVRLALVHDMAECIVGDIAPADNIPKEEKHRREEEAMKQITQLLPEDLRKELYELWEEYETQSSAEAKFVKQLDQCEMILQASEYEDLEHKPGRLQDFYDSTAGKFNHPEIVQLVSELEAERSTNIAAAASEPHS
Sequence of UniProt P04066 (P04066 whole entry, looked up): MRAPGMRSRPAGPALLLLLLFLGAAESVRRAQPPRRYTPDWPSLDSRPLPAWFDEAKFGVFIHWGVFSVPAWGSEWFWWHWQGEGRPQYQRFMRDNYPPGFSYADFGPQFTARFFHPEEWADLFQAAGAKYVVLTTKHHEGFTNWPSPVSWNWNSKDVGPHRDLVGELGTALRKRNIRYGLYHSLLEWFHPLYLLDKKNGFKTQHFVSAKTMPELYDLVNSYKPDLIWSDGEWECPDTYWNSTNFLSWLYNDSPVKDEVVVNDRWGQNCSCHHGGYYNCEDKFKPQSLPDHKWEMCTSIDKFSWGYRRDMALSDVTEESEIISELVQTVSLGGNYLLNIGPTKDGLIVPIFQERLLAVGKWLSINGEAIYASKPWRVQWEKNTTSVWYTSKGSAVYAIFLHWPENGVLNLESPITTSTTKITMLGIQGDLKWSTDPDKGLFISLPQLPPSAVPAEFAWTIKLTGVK
Sequence of UniProt Q5SSJ5 (Q5SSJ5 whole entry, looked up): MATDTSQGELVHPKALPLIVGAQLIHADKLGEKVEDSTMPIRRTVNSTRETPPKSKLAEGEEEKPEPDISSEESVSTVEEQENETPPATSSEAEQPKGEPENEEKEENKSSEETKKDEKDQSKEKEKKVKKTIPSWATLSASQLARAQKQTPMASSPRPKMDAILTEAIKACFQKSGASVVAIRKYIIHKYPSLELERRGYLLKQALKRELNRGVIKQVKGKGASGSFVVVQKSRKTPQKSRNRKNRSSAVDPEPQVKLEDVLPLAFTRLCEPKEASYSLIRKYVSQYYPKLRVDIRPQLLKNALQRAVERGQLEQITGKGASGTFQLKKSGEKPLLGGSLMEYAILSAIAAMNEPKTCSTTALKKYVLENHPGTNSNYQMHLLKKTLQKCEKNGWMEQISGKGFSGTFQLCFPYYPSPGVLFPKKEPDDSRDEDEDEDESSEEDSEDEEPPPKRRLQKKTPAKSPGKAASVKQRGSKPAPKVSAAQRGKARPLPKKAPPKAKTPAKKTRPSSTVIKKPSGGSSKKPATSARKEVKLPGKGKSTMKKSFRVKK
Sequence of UniProt Q7Z4V5 (Q7Z4V5 whole entry, looked up): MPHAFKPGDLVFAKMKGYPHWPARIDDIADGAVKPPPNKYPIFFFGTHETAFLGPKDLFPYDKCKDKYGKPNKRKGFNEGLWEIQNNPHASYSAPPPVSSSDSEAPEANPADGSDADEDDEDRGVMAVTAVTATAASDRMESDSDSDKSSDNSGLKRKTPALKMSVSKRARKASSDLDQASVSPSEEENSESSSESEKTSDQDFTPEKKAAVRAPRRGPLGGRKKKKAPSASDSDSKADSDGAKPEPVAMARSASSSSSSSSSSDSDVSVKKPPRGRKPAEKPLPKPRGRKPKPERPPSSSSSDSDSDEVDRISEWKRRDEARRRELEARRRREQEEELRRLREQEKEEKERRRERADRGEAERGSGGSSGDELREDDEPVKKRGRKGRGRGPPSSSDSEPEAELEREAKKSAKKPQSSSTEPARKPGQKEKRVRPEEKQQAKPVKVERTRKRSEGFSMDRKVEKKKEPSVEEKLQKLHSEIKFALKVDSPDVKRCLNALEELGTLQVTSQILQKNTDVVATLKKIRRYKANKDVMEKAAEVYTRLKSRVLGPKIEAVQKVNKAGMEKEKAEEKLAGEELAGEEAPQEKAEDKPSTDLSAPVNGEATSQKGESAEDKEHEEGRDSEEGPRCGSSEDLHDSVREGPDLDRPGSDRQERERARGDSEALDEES
Sequence of UniProt P00367 (P00367 whole entry, looked up): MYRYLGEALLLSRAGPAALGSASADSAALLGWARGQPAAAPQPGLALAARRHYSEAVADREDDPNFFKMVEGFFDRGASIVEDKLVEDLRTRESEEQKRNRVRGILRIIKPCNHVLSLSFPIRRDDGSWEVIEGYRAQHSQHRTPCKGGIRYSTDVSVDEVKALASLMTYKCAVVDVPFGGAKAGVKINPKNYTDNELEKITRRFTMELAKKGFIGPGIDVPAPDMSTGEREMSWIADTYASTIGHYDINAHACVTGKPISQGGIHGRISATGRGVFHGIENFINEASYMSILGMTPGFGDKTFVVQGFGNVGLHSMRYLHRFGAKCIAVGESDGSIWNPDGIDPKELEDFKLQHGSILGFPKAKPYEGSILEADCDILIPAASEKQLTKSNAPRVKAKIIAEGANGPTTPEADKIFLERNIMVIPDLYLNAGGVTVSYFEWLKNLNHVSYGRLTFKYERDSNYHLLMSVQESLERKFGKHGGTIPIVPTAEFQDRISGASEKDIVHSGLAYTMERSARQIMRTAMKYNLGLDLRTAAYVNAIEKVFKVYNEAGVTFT
Sequence of UniProt Q53GQ0 (Q53GQ0 whole entry, looked up): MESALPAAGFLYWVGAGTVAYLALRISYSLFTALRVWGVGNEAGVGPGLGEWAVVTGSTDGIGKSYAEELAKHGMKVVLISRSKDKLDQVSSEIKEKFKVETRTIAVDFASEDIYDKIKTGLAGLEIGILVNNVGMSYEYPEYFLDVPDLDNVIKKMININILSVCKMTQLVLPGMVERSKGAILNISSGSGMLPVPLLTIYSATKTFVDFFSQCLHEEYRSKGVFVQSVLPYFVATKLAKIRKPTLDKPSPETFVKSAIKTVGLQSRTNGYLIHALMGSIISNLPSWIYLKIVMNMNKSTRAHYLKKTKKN
Sequence of UniProt P0CL80 (P0CL80 whole entry, looked up): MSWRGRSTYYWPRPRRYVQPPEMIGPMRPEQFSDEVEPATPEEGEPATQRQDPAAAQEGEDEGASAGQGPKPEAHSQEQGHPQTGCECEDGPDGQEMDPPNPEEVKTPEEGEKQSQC

log2 fold change, inactive:
GAPVD1 isoform 6 (UniProt Q14C86) -0.021
IDH3A (UniProt P50213) -0.074
GALNT4 (UniProt Q8N4A0) -0.099
HMOX2 (UniProt P30519) 0.148
HIP1R (UniProt O75146) -0.046
GBF1 (UniProt Q92538) -0.037
HSD17B12 (UniProt Q53GQ0) -0.169
GABPA (UniProt Q06546) -0.025
HTATIP2 isoform 3 (UniProt Q9BUP3) -0.031
HDDC2 (UniProt Q7Z4H3) -0.068
HLTF (UniProt Q14527) -0.049
GATD1 (UniProt Q8NB37) -0.038
HP1BP3 (UniProt Q5SSJ5) 0.095
GTF3C4 (UniProt Q9UKN8) -0.003
FUCA1 (UniProt P04066) -0.044
FAM91A1 (UniProt Q658Y4) -0.044
GLRX3 (UniProt O76003) -0.001
GAGE12F (UniProt P0CL80) 0.055
HDGFL2 (UniProt Q7Z4V5) 0.012
GMEB2 (UniProt Q9UKD1) 0.073
GLYR1 (UniProt Q49A26) 0
FNTA (UniProt P49354) -0.062
IFI30 (UniProt P13284) 0.027
GABARAPL2 (UniProt P60520) -0.072
HIKESHI (UniProt Q53FT3) -0.05
GSTM4 (UniProt Q03013) 0.031
FIS1 (UniProt Q9Y3D6) -0.047
IDI1 isoform 2 (UniProt Q13907) -0.006
HNRNPH1 (UniProt P31943) 0.048
HIST2H3A (UniProt Q71DI3) 0.508
FHOD1 (UniProt Q9Y613) 0.127
GLUD1 (UniProt P00367) -0.047
FBXO7 (UniProt Q9Y3I1) -0.04
HIC2 (UniProt Q96JB3) 0.238
FUBP3 (UniProt Q96I24) 0.049

compound: COc1cc(Nc2ncc3c(n2)-c2ccc(Cl)cc2C(c2c(F)cccc2OC)=NC3)ccc1C(=O)O [alisertib]; assay: as above
Summary of the method: as §1

log2 fold change, inactive:
GAPVD1 isoform 6 (UniProt Q14C86) 0.047
IDH3A (UniProt P50213) -0.063
GALNT4 (UniProt Q8N4A0) -0.015
HMOX2 (UniProt P30519) -0.03
HIP1R (UniProt O75146) 0.114
GBF1 (UniProt Q92538) -0.013
HSD17B12 (UniProt Q53GQ0) 0.003
GABPA (UniProt Q06546) -0.002
HTATIP2 isoform 3 (UniProt Q9BUP3) -0.029
HDDC2 (UniProt Q7Z4H3) 0.04
HLTF (UniProt Q14527) 0.008
GATD1 (UniProt Q8NB37) -0.001
HP1BP3 (UniProt Q5SSJ5) -0.069
GTF3C4 (UniProt Q9UKN8) -0.032
FUCA1 (UniProt P04066) -0.004
FAM91A1 (UniProt Q658Y4) -0.076
GLRX3 (UniProt O76003) -0.063
GAGE12F (UniProt P0CL80) -0.312
HDGFL2 (UniProt Q7Z4V5) -0.051
GMEB2 (UniProt Q9UKD1) -0.009
GLYR1 (UniProt Q49A26) 0.071
FNTA (UniProt P49354) -0.074
IFI30 (UniProt P13284) -0.11
GABARAPL2 (UniProt P60520) 0.016
HIKESHI (UniProt Q53FT3) -0.076
GSTM4 (UniProt Q03013) 0.061
FIS1 (UniProt Q9Y3D6) -0.034
IDI1 isoform 2 (UniProt Q13907) -0.003
HNRNPH1 (UniProt P31943) 0.028
HIST2H3A (UniProt Q71DI3) 0.001
FHOD1 (UniProt Q9Y613) -0.161
GLUD1 (UniProt P00367) -0.039
FBXO7 (UniProt Q9Y3I1) -0.082
HIC2 (UniProt Q96JB3) -0.057
FUBP3 (UniProt Q96I24) 0.034
